Rab9 promoter act = Rab9 promoter activation | Huh7 Rab9 promoter-luciferase reporter, luminescence, 24 h | Potency, µM (highest dose often 9.22 µM), for the others: top-dose activation, negative = inhibition, actives largely listed as activators | 320,000 compounds, 2.8% hits | AID 485297; further: % of control where 0% means no effect; nearly all actives have a fitted effect of over 60% in size
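Cell-based reporter: Huh7 stable for Rab9 promoter-driven luciferase, plated in reduced-serum medium with 10% FBS at 1500 cells/well, compound-treated 24 h at 37 °C, luminescence read after 10 min reagent.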
ELG1 genotox = inducers of genotoxicity in HEK293T ELG1-luciferase cells; HEK293T ELG1-luciferase reporter, luminescence, 16 h; Potency, µM (series often up to 46 µM), for the others: top-dose activity change, positive = activation, most hits filed as activators; 330,000 compounds, 1.3% hits; AID 504466; further: % of control where 0% means no effect; nearly all actives have a fitted effect of over 60% in size
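Genotoxic stress is detected as increased luminescence from luciferase-tagged ELG1 in HEK293T cells, measured with ONE-Glo after a 16 hr treatment at 37 °C.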
SMN2 splice enh = SMN2 splice variant enhancement | HEK293 SMN2-luciferase splicing reporter, luminescence, 30-36 h | Potency, µM (titrated, usually from 46.1 µM), for inactives: top-dose activity change, positive = activation, actives largely listed as activators | 210,000 compounds, 2.8% hits | AID 1458; further: % of control where 0% means no effect; nearly all actives have a fitted effect of over 55% in size
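HEK293 cells carry an SMN2 […]–luciferase reporter in which exon 7 inclusion puts luciferase in frame. Cells were plated 10-12 h before compound addition, then incubated 30-36 h at 37C. ONE-Glo luminescence was read; sodium butyrate at 4.5 mM final served as control.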
NPC1 promoter act = activates the NPC1 promoter | Potency, µM (titrated, usually from 9.22 µM), for the others: at the top dose activation, hits mostly activators | Huh7 NPC1 promoter luciferase reporter, 24 h | 320,000 compounds, 2.4% hits | AID 485313; further: % of control where 0% means no effect; nearly all actives have a fitted effect of over 60% in size
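Luminescence from an NPC1 promoter-driven luciferase reporter in stably transfected Huh7 cells was measured after 24 h compound treatment at 37 °C, followed by 10 min ambient incubation with luciferase detection reagent.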
ELG1 DNA repair = inhibitors of ELG1-dependent DNA repair in HEK293T cells; HEK293T ELG1-luciferase reporter, luminescence, 16 h; DNA damage induced by 5-fluorouridine; Potency, µM (top dose mostly 46.1 µM), for the others: top-dose activity change, negative = inhibition, actives largely listed as inhibitors; 330,000 compounds, 2.3% hits; further: on the % scale 0 is the no-effect control and ±100 the full control effect; nearly all actives have a fitted effect of over 55% in size
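HEK293T cells expressing luciferase-tagged ELG1 (2,000/well) received 5-Fluorouridine plus compound or DMSO for 16 hr at 37 °C. Luciferase was read by ONE-Glo luminescence after 30 min at room temperature.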
FLuc counter = firefly luciferase modulation, counter-screen for miR-21 project | Potency, µM (titrated, usually from 57.5 µM), inactives show at the top dose activity change, negative = inhibition, hits mostly inhibitors | P08659 | 360,000 compounds, 6.9% hits | AID 588342 | purified FLuc, Km substrates, luminescence inhibition;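 further: plate controls were vehicle for no effect and reference inhibitor for full effect; nearly all actives have a fitted effect of over 55% in size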
Target sequence (P08659 whole entry, looked up): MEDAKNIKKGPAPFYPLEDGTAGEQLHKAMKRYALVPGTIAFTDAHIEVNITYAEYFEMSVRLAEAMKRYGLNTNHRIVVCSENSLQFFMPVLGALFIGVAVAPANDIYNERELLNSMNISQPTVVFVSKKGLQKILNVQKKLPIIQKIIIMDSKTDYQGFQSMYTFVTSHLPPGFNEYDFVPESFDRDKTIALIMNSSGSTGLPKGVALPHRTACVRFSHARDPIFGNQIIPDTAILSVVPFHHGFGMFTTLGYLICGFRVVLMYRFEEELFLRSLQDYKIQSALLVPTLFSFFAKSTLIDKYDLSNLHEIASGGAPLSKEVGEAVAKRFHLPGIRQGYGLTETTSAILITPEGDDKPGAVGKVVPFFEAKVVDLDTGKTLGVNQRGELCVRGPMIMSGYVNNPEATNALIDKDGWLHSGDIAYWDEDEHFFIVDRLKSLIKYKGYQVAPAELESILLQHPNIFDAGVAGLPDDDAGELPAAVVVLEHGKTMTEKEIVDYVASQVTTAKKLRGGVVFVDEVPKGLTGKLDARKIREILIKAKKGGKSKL
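Purified P. pyralis luciferase (10nM final) with 10uM D-luciferin and 10uM ATP (Km levels) in 50mM Tris acetate pH 7.5, 10mM Mg acetate, 0.01% Tween-20, 0.05% BSA; qHTS 6-point titration, ~60 µM downward; luminescence read.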
An asterisk follows results filed as active; u = inconclusive; x = no result shown. This is a sample that favours compounds with a hit; in the whole collection about 9.2% have one here. The call rests on the fitted dose curve; in most records, active means well fitted curve in the direction sought with a large enough effect; inconclusive means small, poorly fitted or top-dose-only effect, or another doubt; inactive means no such curve, though single readings can be large; an effect the other way counts as inactive or inconclusive. Potency means the concentration at half of the fitted maximal effect.

SMILES	Rab9 promoter act	ELG1 genotox	SMN2 splice enh	NPC1 promoter act	ELG1 DNA repair	FLuc counter
COCCNc1nc2ccccc2n1CC(=O)c1ccc(OC)c(OC)c1	-1%	-5%	x	0%	-26%	-1%
NC(=O)COC(=O)CNC(=O)c1sc2ccccc2c1Cl	-1%	18%	-6%	0%	13%	u
CCOC(=O)CNC(=O)O[C@H]1C(=O)c2cc(OC)ccc2O[C@@H]1c1ccc(OC)c(Br)c1	x	x	3%	x	x	x
Cc1cc(/C=C2\SC(=S)N(Cc3ccco3)C2=O)c(C)n1-c1cccnc1	u	u	5%	u	u	4.8µM*
Cc1nn(C)c(C(=O)NNC(=O)Nc2cccc(C(F)(F)F)c2)c1Cl	2%	-11%	-12%	-3%	u	3%
CCCN(CCC)C(=S)NC(=O)c1ccc(-c2ccccc2)cc1	-3%	-9%	-53%	1%	11%	4%
CCOc1cc(N2CCOCC2)c(OCC)cc1NC(=O)c1oc2ccccc2c1C	2%	-8%	-1%	-13%	-1%	-1%
Cc1ccc(N/C=C/C(=O)c2cccs2)cc1	0.14µM*	0.16µM*	2µM*	u	u	0.12µM*
O=C(NCCC1=CCCCC1)c1ccc([N+](=O)[O-])cc1	0.63µM*	u	2.8µM*	1.1µM*	u	5.4µM*
Cc1ccccc1/C=C/c1nc2ccccc2c(=O)n1CCc1ccccc1	-4%	-5%	-20%	-1%	16µM*	-8%
Cc1cccc(CSc2nc3cccnc3n2Cc2ccc(C(=O)NCc3ccco3)cc2)c1	x	x	x	x	x	19µM*
COc1ccc(C(C)=O)cc1COC(=O)c1cnc(Cl)c(Cl)c1	-2%	16%	-3%	-2%	30%	-2%
CC1CCc2c(sc3nc(-c4cc5cc(Br)ccc5oc4=O)[nH]c(=O)c23)C1 (stereo not given)	x	x	x	x	x	5%
COc1cc(C)ccc1OCCCOc1ccccc1Br	1.4µM*	u	3%	u	u	19µM*
Cc1ccc(C(=O)O/N=C2\CCSc3ccc(C)cc32)cc1	1%	u	-2%	-2%	u	7.6µM*
O=C(COc1ccccc1Cl)NC(=S)Nc1cccc(NC(=O)c2ccccc2Cl)c1	-1%	0%	u	0%	2%	u
CCCCN(CC)CCCNC(=O)CCN1N=C(c2ccc(OC)cc2)CCC1=O	x	x	x	x	x	2%
Cc1csc(NC(=O)c2ccc[nH]c2=O)n1	3.5µM*	16µM*	x	4µM*	u	17µM*
O=C(O)c1cccc(N2C(=O)c3cccc4cccc(c34)C2=O)c1	1%	-2%	x	-4%	1%	-6%
CCOC(=O)CNC(=O)c1sc2ncnc(N3CCc4ccccc4C3)c2c1C	-1%	-14%	13%	-4%	18µM*	-16%
C=CCn1c(Oc2cc(C)ccc2C)nc2c1c(=O)n(C)c(=O)n2C	0%	-20%	2%	2%	u	2%
OCCSc1nc(N2CCOCC2)nc(N2CCOCC2)n1	-2%	4%	x	-2%	u	0%
Cc1ccc2nc(-c3ccc(SCC(=O)O)nc3)[nH]c2c1	6%	2%	18%	-3%	u	5.4µM*
CCc1ccccc1NC1=NCC(=O)N1Cc1ccc(OC)cc1	9%	3%	x	-2%	10%	1%
CN=Cc1sc2ccccc2c1O	4%	1%	-11%	1%	u	-18%
SMILES	Rab9 promoter act	ELG1 genotox	SMN2 splice enh	NPC1 promoter act	ELG1 DNA repair	FLuc counter
CC(C)Oc1ccc(CNC(=O)c2ccc(CN3CC(=O)N4CCCCC4C3=O)cc2)cc1 (stereo not given)	x	x	x	x	x	-5%
COc1ccc(OC)c(C(=O)COC(=O)c2cccnc2SC)c1	-8%	0%	x	-9%	-18%	-3%
Cc1ccc2c(Cl)c(C(=O)NC3CC3)sc2c1	4µM*	u	x	2µM*	u	4.8µM*
O=C(Nc1ccc(Cl)cc1)Nc1cccnc1	u	u	16%	25%	u	12µM*
CCOc1ccc(-c2ccc(SCC(=O)Nc3nnc(CC)s3)nn2)cc1	u	u	11µM*	u	u	0.6µM*
CCc1ccc(NC(=O)N(Cc2cn(CC)c3ccccc23)C2CCCCC2)cc1	x	x	13µM*	x	x	u
Cc1cc(C)n2nc3nc(N4CCCC4)nc(-c4ccccc4)c3c2n1	-4%	0%	37%	-2%	10µM*	0%
O=C(COc1ccc(F)cc1)Nc1ccc2nc(SCC(=O)N3CCCC3)sc2c1	x	x	x	x	x	-11%
CCCCC[C@H](O)/C=C/C=C\C=C\[C@@H](O)C/C=C\CCCC(=O)O	x	x	17%	x	x	x
CNC(=O)c1ccc(NC(=O)COc2ccc(-c3nn(C)c(=O)c4ccccc34)cc2)cc1	x	x	49%	x	x	-2%
C/C(=N\NC(N)=O)c1ccccc1Cl	-2%	1%	x	-1%	0%	0%
O=C(Nc1ccc(Cl)cc1F)c1ccccc1Br	2.2µM*	u	11µM*	1.8µM*	u	11µM*
CCN(CC)CCCC(C)n1c(-c2ccccc2)nc2c(N(CCOC)CCOC)nc(C)nc21 (stereo not given)	x	x	23%	x	x	x
Cc1c(C(=O)N(C)C)sc2c1c(=O)n(-c1ccc(Cl)c(Cl)c1)c(=O)n2CC(=O)Nc1cccc(C(F)(F)F)c1	x	x	x	x	x	0%
Cc1ccc(O)c(NC(=O)c2noc(C(C)C)c2[N+](=O)[O-])c1	-3%	u	29%	-2%	u	19µM*
Cc1nc2cc(NCc3nc4ccccc4n3Cc3ccccc3)ccc2n1C	0.71µM*	u	1%	1.1µM*	u	0.6µM*
COCCn1c(/C=C/c2ccccc2)nc2ccccc21	2µM*	u	11µM*	2.2µM*	u	1.7µM*
Cc1csc(N(C(=O)c2cccc(S(=O)(=O)N3CCCC3)c2)c2ccccc2)n1	1%	-16%	-20%	3%	21µM*	-3%
O=c1[nH][nH]cc1C=Nc1ccccc1O	-10%	-2%	u	2%	-10%	1%
NNC(=O)c1sc2cc(C(F)(F)F)cnc2c1-c1ccccn1	-1%	3%	x	4%	6%	-2%
COc1ccc2nc(NC(=O)c3ccco3)sc2c1	0.11µM*	0.58µM*	x	0.32µM*	u	0.54µM*
CC(=O)Nc1cccc(/C(C)=N/NC(=O)c2ccc(CN3CCOCC3)cc2)c1	-12%	0%	-16%	-3%	u	7%
CCN1C(=O)CC(N2CCN(c3ccc(C(=O)c4ccncc4)cc3)CC2)C1=O (stereo not given)	-4%	-22%	-15%	7%	15µM*	1%
Cc1cccn2cc(-c3ccc(F)cc3)nc12	1.8µM*	0.92µM*	x	1.1µM*	u	2.4µM*

Source: PubChem (National Center for Advancing Translational Sciences (NCATS))
